Columns and labels:
Assay in all cases: log2 ratio of Biotin-Ahx-Ub-VS probe labelling (fragment/DMSO); higher = less target engagement (more negative = stronger competition), active = hit call of the paper (q ≤ 0.05, log2 ratio ≤ -1)
Details in all cases: compound concentration: 200 uM; treatment time: 3 h
[1] = target: T1, USP42 (UniProt Q9H9J4)
T1 sequence (whole entry): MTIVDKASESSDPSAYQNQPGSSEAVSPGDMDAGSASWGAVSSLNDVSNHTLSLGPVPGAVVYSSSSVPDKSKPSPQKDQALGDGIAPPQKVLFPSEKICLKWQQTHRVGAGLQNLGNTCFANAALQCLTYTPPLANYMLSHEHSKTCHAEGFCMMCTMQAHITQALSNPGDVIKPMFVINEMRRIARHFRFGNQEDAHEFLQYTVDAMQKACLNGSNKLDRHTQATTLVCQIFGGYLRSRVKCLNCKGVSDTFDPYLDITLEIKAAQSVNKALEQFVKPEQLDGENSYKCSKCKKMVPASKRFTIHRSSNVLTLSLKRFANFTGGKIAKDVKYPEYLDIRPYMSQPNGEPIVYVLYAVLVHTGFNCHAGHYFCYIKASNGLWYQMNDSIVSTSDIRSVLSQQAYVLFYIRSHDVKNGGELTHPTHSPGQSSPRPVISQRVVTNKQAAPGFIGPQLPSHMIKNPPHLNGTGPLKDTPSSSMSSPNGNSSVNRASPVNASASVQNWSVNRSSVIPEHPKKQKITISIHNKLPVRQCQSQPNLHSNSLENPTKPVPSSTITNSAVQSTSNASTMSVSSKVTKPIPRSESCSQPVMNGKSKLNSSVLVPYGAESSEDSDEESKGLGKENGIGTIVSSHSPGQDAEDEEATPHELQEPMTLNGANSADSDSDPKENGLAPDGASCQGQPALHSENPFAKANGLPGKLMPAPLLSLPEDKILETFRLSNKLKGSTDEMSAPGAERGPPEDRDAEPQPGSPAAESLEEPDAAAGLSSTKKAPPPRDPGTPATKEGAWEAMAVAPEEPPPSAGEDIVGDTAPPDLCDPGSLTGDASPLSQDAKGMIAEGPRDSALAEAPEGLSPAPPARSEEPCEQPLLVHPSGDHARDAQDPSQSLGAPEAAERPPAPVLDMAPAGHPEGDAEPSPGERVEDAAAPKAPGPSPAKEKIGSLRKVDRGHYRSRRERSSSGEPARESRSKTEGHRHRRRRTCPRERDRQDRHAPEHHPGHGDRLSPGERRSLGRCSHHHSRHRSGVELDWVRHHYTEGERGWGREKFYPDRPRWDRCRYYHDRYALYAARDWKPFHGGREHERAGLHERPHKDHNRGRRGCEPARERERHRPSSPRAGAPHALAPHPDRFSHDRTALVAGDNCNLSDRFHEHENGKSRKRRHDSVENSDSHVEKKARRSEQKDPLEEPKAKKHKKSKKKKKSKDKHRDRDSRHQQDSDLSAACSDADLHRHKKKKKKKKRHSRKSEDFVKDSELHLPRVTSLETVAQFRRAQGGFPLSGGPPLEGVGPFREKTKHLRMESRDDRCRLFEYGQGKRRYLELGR
Procedure, shortened: (§1)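 HEK293T lysate in Tris/CHAPS/IGEPAL buffer with protease inhibitors (495 µg per sample) was given fragment at 200 µM or vehicle for 3 h, in triplicate. It then received Biotin-Ahx-Ub-VS at 0.5 µM final for 1 h. Labelled DUBs were NeutrAvidin-enriched, digested with LysC and trypsin, and run by diaPASEF LC-MS/MS. Values are average log2 fragment/vehicle ratios by unpaired t-test on global-median-normalised Spectronaut quantities of proteins with ≥2 unique peptides.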

[2] = target: USP46 (UniProt P62068)
Sequence of USP46 (P62068 whole entry): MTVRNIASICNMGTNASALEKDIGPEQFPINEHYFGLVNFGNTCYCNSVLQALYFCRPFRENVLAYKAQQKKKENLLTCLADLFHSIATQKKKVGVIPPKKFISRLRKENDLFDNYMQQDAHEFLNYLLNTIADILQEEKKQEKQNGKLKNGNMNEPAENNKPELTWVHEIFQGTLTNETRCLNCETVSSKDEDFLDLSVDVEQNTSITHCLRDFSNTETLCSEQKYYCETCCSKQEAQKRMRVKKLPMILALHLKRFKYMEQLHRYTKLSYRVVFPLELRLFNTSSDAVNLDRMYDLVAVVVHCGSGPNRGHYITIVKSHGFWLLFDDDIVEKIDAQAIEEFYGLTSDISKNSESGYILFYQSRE
Procedure, shortened: as §1

[3] = target: T2, USP47 (UniProt Q96K76)
T2 sequence (whole entry): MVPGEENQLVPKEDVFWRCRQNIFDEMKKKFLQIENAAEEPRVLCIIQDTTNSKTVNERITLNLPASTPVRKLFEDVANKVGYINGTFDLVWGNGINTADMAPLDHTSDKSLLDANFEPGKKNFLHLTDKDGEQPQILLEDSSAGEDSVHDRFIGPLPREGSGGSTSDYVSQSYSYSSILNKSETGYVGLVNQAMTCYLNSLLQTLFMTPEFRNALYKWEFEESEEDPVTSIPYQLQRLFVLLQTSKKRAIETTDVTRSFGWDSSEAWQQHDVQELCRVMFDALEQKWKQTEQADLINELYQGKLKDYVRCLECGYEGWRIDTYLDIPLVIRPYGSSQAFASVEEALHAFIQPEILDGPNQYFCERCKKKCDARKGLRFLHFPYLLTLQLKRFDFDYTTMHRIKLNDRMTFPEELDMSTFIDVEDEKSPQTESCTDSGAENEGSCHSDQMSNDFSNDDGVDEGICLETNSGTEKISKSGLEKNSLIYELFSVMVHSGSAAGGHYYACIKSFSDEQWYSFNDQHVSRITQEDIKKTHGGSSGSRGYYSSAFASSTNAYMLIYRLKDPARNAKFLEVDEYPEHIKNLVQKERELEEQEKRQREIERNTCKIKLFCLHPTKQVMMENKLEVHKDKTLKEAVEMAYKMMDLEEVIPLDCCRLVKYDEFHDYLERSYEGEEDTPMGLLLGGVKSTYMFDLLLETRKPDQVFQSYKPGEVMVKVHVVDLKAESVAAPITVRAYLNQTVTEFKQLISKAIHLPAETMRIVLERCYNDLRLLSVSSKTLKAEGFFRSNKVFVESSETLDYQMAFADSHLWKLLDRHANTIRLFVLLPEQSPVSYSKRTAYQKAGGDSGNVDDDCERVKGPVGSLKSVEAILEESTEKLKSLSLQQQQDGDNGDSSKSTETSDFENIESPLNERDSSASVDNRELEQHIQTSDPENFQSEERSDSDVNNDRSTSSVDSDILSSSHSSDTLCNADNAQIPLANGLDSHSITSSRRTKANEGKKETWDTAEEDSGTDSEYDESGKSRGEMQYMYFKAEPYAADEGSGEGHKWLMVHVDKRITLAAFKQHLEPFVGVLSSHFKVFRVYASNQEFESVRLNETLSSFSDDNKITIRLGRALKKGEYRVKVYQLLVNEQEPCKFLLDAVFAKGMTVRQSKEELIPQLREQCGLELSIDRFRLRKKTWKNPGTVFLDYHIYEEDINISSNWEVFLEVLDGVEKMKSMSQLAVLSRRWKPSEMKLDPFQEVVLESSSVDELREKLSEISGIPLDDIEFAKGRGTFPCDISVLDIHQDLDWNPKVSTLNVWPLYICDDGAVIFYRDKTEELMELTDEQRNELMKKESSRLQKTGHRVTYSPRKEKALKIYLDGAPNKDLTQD
Procedure, shortened: as §1

[4] = target: T3, USP48 (UniProt Q86UV5)
T3 sequence (whole entry): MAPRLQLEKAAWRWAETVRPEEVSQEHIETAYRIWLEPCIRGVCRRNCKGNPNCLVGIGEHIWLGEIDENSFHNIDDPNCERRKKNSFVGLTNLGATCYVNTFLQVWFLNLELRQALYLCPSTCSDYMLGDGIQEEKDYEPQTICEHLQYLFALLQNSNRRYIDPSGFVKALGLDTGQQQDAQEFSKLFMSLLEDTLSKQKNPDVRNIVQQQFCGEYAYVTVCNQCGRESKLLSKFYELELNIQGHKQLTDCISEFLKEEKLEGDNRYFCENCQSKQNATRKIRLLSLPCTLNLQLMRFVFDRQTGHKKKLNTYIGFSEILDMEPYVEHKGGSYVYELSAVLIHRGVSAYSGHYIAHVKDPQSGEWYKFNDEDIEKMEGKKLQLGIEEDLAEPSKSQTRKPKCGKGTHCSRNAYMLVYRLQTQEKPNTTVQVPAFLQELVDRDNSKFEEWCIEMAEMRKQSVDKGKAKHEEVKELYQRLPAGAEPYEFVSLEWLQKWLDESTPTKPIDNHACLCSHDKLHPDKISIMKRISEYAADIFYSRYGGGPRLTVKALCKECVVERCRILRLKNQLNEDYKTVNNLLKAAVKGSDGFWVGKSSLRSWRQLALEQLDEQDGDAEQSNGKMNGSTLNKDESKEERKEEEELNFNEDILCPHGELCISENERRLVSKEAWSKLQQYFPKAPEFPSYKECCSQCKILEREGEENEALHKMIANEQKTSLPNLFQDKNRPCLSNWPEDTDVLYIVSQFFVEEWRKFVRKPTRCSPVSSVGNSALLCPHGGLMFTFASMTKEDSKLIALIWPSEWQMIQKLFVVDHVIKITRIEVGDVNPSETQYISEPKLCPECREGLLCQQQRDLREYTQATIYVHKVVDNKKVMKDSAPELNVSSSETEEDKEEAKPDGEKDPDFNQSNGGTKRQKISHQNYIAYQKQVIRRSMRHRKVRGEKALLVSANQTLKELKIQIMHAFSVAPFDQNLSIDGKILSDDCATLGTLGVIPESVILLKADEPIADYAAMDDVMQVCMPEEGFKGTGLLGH
Procedure, shortened: as §1

[5] = target: T4, USP5 (UniProt P45974)
T4 sequence (whole entry): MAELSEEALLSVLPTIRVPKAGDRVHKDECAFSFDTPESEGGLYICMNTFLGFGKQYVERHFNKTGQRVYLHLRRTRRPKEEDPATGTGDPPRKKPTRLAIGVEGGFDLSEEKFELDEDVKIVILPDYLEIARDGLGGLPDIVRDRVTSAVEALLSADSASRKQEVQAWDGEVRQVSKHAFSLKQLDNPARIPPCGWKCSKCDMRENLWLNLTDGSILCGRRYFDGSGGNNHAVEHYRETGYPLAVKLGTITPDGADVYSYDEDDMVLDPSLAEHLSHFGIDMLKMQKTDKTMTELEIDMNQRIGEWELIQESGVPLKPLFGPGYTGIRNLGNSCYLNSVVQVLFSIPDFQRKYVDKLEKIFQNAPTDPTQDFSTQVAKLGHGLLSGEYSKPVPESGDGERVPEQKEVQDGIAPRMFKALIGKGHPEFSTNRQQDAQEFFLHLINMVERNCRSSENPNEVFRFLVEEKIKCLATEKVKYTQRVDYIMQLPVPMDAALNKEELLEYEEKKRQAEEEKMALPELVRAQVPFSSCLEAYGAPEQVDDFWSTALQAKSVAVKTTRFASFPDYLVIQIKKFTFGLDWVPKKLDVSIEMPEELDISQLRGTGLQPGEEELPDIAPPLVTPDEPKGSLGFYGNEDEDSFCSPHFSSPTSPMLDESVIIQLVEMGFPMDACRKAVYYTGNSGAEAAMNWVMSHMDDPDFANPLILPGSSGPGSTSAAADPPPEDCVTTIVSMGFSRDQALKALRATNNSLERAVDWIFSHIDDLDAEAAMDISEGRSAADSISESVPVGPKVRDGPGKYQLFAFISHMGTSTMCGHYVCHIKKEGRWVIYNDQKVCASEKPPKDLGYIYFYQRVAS
Procedure, shortened: as §1

[6] = target: USP54 (UniProt Q70EL1)
Sequence of USP54 (Q70EL1 whole entry): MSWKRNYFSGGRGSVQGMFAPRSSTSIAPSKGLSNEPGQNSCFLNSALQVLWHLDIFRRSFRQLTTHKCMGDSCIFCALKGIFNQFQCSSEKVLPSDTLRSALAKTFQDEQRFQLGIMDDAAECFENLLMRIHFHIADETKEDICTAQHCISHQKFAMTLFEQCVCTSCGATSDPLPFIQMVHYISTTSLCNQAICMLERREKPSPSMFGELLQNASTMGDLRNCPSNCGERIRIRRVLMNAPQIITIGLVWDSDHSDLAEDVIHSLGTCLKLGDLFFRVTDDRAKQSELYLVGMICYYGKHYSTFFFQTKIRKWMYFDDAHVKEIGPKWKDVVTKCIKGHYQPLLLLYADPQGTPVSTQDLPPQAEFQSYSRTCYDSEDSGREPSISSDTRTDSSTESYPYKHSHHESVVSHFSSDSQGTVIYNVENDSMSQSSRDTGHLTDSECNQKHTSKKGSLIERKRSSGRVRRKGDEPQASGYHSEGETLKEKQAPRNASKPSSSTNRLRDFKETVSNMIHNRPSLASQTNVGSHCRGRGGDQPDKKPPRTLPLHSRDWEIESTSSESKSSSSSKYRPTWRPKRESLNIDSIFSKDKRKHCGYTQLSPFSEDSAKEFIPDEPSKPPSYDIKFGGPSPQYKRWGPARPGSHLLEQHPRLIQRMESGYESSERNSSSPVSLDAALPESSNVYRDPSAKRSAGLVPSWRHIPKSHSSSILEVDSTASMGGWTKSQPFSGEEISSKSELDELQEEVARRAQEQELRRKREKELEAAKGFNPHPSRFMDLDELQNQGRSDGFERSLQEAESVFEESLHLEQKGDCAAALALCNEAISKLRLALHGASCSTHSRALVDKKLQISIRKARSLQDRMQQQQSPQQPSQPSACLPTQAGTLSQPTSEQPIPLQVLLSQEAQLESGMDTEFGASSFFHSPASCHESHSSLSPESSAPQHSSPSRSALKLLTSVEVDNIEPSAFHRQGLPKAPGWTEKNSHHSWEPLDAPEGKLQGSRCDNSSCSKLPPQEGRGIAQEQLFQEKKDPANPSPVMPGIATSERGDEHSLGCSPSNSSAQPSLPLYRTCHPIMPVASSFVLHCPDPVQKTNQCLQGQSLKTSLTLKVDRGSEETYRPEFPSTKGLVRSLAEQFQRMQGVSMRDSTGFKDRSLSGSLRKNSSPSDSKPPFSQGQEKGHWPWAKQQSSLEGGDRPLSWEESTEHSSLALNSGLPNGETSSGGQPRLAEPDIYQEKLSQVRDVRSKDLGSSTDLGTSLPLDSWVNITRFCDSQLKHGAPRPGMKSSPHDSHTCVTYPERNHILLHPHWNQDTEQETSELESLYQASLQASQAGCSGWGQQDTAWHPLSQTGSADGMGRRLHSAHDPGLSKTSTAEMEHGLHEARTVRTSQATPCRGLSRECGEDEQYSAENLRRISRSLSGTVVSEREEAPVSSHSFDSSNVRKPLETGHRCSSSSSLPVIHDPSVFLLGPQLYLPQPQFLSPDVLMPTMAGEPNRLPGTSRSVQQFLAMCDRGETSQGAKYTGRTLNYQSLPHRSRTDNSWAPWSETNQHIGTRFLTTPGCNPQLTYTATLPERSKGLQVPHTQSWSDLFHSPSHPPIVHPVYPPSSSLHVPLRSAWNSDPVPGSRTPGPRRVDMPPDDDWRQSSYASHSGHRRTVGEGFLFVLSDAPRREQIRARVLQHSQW
Procedure, shortened: as §1

[7] = target: USP7 (UniProt Q93009)
Sequence of USP7 (Q93009 whole entry, looked up): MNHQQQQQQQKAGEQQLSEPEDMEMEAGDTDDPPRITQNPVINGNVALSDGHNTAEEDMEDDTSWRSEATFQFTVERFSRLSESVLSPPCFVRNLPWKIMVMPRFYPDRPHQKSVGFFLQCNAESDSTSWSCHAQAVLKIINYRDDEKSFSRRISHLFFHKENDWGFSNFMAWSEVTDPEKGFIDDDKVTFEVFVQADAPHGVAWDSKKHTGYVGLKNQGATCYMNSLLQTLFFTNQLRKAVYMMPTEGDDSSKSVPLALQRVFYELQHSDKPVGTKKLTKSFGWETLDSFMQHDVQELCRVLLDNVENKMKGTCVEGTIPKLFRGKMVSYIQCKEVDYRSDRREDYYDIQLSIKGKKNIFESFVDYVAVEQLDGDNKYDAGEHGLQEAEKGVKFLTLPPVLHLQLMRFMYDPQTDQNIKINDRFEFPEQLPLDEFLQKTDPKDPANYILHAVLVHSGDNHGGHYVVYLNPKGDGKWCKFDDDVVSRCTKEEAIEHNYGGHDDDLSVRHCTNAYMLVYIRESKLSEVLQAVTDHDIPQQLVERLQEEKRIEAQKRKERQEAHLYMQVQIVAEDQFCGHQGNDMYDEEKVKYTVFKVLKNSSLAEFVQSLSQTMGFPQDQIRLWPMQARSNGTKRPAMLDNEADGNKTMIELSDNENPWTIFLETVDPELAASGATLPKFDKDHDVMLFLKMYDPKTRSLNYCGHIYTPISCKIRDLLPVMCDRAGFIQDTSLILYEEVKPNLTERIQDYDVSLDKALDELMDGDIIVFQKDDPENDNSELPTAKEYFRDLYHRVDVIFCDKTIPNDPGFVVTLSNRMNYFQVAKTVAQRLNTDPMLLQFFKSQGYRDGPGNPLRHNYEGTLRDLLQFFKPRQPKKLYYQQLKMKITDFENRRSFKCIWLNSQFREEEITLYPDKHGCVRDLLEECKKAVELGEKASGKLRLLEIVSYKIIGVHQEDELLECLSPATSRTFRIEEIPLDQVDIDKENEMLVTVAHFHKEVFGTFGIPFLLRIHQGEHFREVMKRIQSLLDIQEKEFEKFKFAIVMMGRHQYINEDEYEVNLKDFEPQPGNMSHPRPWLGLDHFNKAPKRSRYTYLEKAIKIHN
Procedure, shortened: as §1

[8] = target: T5, USP8 (UniProt P40818)
T5 sequence (whole entry): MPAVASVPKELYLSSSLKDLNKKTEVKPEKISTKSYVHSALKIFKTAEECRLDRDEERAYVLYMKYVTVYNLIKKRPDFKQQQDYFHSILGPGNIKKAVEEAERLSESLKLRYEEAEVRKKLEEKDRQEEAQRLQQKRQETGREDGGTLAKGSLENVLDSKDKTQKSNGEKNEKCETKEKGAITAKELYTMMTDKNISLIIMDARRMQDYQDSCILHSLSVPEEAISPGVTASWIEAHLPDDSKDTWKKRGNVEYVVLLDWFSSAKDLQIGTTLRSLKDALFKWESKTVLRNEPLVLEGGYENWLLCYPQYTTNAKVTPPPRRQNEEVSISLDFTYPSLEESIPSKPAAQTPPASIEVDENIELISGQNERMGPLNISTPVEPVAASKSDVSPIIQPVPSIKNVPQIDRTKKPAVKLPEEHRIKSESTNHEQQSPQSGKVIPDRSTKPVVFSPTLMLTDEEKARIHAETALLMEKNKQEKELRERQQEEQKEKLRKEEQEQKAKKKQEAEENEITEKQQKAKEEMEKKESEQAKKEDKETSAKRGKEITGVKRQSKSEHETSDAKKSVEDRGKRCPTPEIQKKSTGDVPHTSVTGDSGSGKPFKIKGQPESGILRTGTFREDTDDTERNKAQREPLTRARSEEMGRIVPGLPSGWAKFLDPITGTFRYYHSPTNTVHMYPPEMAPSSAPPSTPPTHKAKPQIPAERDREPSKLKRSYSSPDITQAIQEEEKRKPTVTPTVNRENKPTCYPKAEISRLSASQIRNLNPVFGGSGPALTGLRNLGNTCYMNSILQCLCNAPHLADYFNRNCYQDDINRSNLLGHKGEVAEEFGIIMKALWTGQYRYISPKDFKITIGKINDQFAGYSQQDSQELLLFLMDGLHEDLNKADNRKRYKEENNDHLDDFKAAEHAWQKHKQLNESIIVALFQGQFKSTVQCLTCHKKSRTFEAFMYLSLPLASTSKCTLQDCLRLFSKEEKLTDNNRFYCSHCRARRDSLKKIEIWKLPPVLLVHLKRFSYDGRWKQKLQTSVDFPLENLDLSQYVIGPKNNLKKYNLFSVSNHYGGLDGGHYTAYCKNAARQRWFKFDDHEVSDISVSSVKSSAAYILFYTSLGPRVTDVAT
Procedure, shortened: as §1

[9] = target: USP9X (UniProt Q93008)
Procedure, shortened: as §1

[10] = target: UniProt O00487
Sequence of UniProt O00487 (O00487 whole entry): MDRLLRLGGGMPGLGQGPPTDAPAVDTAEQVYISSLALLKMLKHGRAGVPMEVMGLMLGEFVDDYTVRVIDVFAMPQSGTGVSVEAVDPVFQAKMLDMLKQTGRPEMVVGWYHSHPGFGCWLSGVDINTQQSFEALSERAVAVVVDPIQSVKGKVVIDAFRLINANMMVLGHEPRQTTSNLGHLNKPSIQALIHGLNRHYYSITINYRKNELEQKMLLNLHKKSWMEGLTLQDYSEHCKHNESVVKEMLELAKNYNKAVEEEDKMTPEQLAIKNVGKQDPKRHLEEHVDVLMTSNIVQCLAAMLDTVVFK
Procedure, shortened: as §1

Measured: log2 ratio of Biotin-Ahx-Ub-VS probe labelling

Cc1cnc2[nH]cc(CCNC(=O)CCl)c2c1
inactive: [1] 0.34 | [2] -0.0833 | [3] -0.00951 | [4] 0.00232 | [5] -0.115 | [6] 0.181 | [7] -0.0122 | [8] -0.428 | [9] -0.0941 | [10] 0.0974

Source: the supplement of paper PMC11732987, “Enantioselective OTUD7B fragment discovery through chemoproteomics screening and high-throughput optimisation” (Communications Chemistry, 2025)
